Reference: PubChem BioAssay AID2550 (Johns Hopkins Ion Channel Center, 2010)
About 380 (0.12%) of roughly 310,000 compounds were called active. The sample holds actives, similar compounds and a random draw of the others, so the mix is not that of the screen.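 Rule for the calls: active = B-score of the integrated fluorescence ratio above library mean plus 3 SD, and starting fluorescence ratio within library mean plus 5 SD; inactive = the rest.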

target: Short transient receptor potential channel 6 (Mus musculus) (UniProt Q61143); assay: mouse TRPC6 channel activators, primary screen, cell-based, HEK293, membrane potential dye (AID 2550); details: HEK293-TRPC6 membrane potential dye fluorescence, at 10 µM;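 note: higher score means more depolarization so channel activation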
Sequence (Q61143 whole entry, looked up): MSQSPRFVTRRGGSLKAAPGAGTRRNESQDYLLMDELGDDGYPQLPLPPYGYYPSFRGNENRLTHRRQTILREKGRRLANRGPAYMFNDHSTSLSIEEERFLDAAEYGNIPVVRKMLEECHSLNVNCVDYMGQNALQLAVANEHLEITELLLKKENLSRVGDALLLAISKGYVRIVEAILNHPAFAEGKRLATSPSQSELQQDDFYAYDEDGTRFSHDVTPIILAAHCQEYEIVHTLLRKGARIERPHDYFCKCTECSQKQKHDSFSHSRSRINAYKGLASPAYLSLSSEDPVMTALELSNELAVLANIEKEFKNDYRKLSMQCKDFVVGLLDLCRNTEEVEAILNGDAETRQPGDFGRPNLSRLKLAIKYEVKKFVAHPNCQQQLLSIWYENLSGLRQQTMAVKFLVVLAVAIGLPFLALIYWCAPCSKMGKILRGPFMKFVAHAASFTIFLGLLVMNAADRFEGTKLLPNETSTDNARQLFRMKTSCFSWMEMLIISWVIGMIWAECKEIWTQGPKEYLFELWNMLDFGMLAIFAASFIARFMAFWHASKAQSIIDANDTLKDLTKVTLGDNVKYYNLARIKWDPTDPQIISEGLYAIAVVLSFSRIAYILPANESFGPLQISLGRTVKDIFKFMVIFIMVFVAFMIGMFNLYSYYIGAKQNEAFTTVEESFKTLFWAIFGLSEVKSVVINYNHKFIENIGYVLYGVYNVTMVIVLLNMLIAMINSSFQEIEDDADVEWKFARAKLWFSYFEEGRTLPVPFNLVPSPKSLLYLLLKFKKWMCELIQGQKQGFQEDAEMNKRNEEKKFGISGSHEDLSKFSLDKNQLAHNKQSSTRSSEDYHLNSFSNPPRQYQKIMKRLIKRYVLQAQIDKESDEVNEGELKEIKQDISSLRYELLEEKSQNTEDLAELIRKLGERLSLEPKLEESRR

Row | Structure (SMILES) | B-score
1 | Cc1ccc(S(=O)(=O)/N=C(\CN2CCOCC2)N2CCOCC2)cc1 | inactive
2 | COC(=O)[C@@H]1CC(O)CN1C(=O)C12CC3CC(CC(C3)C1)C2 (stereo partly specified) | inactive
3 | CCCCn1c(N)c(N(CCOC)C(=O)c2cccc(OCc3ccccc3)c2)c(=O)[nH]c1=O | inactive
4 | O=C(O)CCn1c(SCc2cc(=O)n3ccccc3n2)nc2ccsc2c1=O | inactive
5 | CCc1ccc(C(=O)NNC(=O)C2CCN(c3ncnc4sc(C)c(C)c34)CC2)cc1 | inactive
6 | O=C(COc1ccc(S(=O)(=O)N2CCOCC2)cc1Cl)N1CCOCC1 | inactive
7 | CCOC(=O)/C=c1\s/c(=C\c2ccc(C#N)cc2)c(=O)n1CC(=O)Nc1cccc(C)c1C | inactive
8 | COc1c(O)ccc2c1CN1CCc3cc4c(cc3C1C2)OCO4 (stereo unspecified) | inactive
9 | O=[N+]([O-])c1ccccc1N/N=C1\CCc2ccccc21 | inactive
10 | CC1CCCCC1NC(=O)CSc1nnc(-c2ccncc2)n1CCCN(C)C (stereo unspecified) | inactive
11 | CCCCc1c(O)nc2n(c1=O)CCS2 | inactive
12 | O=c1c2ccccc2cnn1Cc1n[nH]c(=S)n1-c1ccccc1F | inactive
13 | Nc1[nH][nH]c(=O)c1N=Nc1ccc2c(c1)OCO2 | inactive
14 | CCOCCN(C=O)c1cccc(OC)c1 | inactive
15 | COc1cc2c(cc1OC)C(C(=O)NCc1ccco1)C1c3ccccc3CCN1C2=O (stereo unspecified) | inactive
16 | O=C1CSC2=NCN(c3ccccc3)CN12 | inactive

Row | Structure (SMILES) | B-score
17 | CC(=O)N1N=C(c2ccncc2)OC1(Cc1ccccc1)Cc1ccccc1 | inactive
18 | Cc1cc(N2CCN(c3ccc(F)cc3)CC2)n2ncnc2n1 | inactive
19 | COc1ccc(S(=O)(=O)NCC(=O)NC2CC2)cc1OC | inactive
20 | CCOC(=O)N1CCN(C(=O)CSc2nc(=O)n3cccc(C)c3n2)CC1 | inactive
21 | CCOCCCN(C)C1CCN(C(=O)c2oc3ccccc3c2NC(=O)Cc2cccc([N+](=O)[O-])c2)CC1 | inactive
22 | Cc1cc(C)cc(C(=O)N(CCc2ccccc2)C2=CC3CCC(C2)N3C)c1 (stereo unspecified) | inactive
23 | COC(=O)CNc1nc(Cl)nc(N2CCC(C)CC2)n1 | inactive
24 | Cc1ccc(C)c(-c2nnc(NC(=O)CS(=O)(=O)c3ccccc3)o2)c1 | inactive
25 | Cc1cc2c(cc1C)[n+](C)cn2CC(O)COCC1CC=CCC1 (stereo unspecified) | inactive
26 | CCC(C(=O)OCC(=O)Nc1ccccc1-c1ccccc1)c1ccccc1 (stereo unspecified) | inactive
27 | CC(=O)c1ccc(N2CCN(S(=O)(=O)c3c(C)[nH]c(=O)[nH]c3=O)CC2)cc1 | inactive
28 | COc1ccc(-n2cc(-c3ccccc3)c3c(=S)nc[nH]c32)cc1 | inactive
29 | CNc1nc(Nc2ccc(C)c(Cl)c2)nc(N)c1[N+](=O)[O-] | inactive
30 | O=C(NCc1ccccc1)C(c1ccco1)N(C(=O)c1csnn1)c1ccccc1F (stereo unspecified) | inactive
31 | FC(F)(F)c1cccc(-c2cc3ccccc3nc2N2CCCC2)c1 | inactive
